GLP-1R inv ag = inverse agonists of human GLP-1 receptor. P43220. HEK293 GLP-1R CRE-luciferase, luminescence, 24 h; GLP-1R form is constitutively active. Potency, µM (top dose mostly 38.3 µM), hits mostly inhibitors. 1.6% of 410,000 active. AID 624417; further: nearly all actives have a fitted effect of over 55% in size
Target sequence (P43220 whole entry, looked up): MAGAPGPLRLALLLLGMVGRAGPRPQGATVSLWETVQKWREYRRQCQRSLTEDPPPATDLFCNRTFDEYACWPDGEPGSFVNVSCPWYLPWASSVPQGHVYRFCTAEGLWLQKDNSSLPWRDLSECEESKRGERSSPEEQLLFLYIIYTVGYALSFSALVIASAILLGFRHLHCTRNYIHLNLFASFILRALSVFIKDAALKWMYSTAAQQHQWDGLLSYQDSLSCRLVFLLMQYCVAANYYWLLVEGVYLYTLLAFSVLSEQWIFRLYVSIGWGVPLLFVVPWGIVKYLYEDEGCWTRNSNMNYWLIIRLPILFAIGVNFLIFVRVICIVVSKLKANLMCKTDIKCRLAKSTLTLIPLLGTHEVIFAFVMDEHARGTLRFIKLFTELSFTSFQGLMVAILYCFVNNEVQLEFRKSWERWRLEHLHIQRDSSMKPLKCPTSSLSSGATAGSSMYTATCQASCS
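Cells are plated, allowed 12 hours at 37 deg C, then treated with compounds for 24 hr before luciferase detection reagent is added and luminescence is read after 12 min at room temperature. The HEK293 line carries constitutively active GLP-1R with a cAMP-responsive reporter.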
GLP-1R agonist = agonists of human GLP-1 receptor. HEK293 GLP-1R CRE-luciferase, luminescence, 4-6 h; cells express a hypersensitive GLP-1R form. Potency, µM (top dose mostly 45.6 µM), actives largely listed as activators. 0.007% of 380,000 active
HEK293 tox = cytotoxicity counter-screen for GLP-1 receptor inverse agonists | 0.13% of 410,000 active | HEK293 cAMP-luciferase reporter cells, luminescence, 24 h | Potency, µM (titrated, usually from 38.3 µM), hits mostly inhibitors;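 further: loss of luciferase light is scored as toxicity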
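Compound-treated cells are incubated 24 hr at 37 deg C under 5% CO2 after a 12 hour attachment period, then luciferase detection reagent is added and luminescence is measured following 12 min at room temperature; lowered signal indicates toxicity.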
p53 reactivation = restores transcriptional activity of mutant p53 | H1299 p53-A138V BP100-luciferase reporter, luminescence, 24 h | Potency, µM (titrated, usually from 92.2 µM), hits mostly activators | 0.063% of 320,000 active | AID 504706; further: nearly all actives have a fitted effect of over 45% in size
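H1299 (p53-null), stable ts p53-A138V + BP100-Luc; 1000 cells/well, Opti-MEM/10% FBS; cpd 4 pt, 1:5; 24 h, 37 deg C, 5% CO2; detection reagent 10 min RT; luminescence.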
LDHA inh = inhibitors of human lactate dehydrogenase A. activity change, % (values are at about 110 or 230 µM). P00338. purified LDHA, NADH/diaphorase-resazurin fluorescence; active compounds read low. 0.15% of 480,000 active; in the data active means activity change below about -30%; inconclusive means mostly about -25% to -30%
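LDH5 2 nM; NADH 0.06 mM, pyruvate 0.2 mM; 200 mM Tris pH 7.4, EDTA, Tween-20; 5 min RT. Detection: diaphorase 0.133 mg/mL + resazurin 37 µM, fluorescence ex540/em590 at 0 and 20 min; normalized to enzyme-free and DMSO wells.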
ClpP mod = qHTS Assay for Activators of ClpP | ATP-dependent Clp protease proteolytic subunit (Bacillus subtilis (strain 168)), P80244 | purified B. subtilis ClpP, FRET peptide cleavage, 20 min | Potency, µM (titrated, usually from 57.5 µM) | 1.9% of 340,000 active; active means well fitted falling curve with a large enough effect; inconclusive means small, poorly fitted or top-dose-only effect; inactive means no such curve, though single readings can be large or run the other way; further: the source files actives as falling curves though it sought activators and does not explain the sign; nearly all actives have a fitted effect of over 65% in size
Target sequence (P80244 whole entry, looked up): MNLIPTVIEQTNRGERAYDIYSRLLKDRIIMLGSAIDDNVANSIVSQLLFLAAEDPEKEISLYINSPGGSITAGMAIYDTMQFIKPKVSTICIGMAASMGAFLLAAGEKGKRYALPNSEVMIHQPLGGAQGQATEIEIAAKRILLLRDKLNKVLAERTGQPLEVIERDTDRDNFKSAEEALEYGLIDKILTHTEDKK
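ClpP 10 microg/mL final, pH 8 Tris/KCl buffer with BSA, glycerol, Tween-20; compound pinned in; FRET-FV substrate; RT 20 min; Ex320/Em430; ΔFRET vs ADEP 5.8 microM, DMSO, no enzyme.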
A number is an active result; i = inactive; ? = inconclusive; nt = not tested or not shown; ! = not confirmed by another sample. Only some compounds are listed: those with a hit (about 2.9% of all), similar ones and a draw of the others. Unless noted, the call rests on the fitted dose curve; in most records, active means well fitted curve in the direction sought with a large enough effect; inconclusive means small, poorly fitted or top-dose-only effect, or another doubt; inactive means no such curve, though single readings can be large; an effect the other way counts as inactive or inconclusive.

SMILES	GLP-1R inv ag	GLP-1R agonist	HEK293 tox	p53 reactivation	LDHA inh	ClpP mod
COc1ccc2c(c1)OC[C@H]1[C@H]2N2C(=O)CN(CCc3c[nH]c4ccccc34)C(=O)[C@@]2(C)[C@H]1c1ccccc1	5µM	i	i	i	i	i
CC1(C)Cc2cccc(OCC(=O)Nc3ccccc3F)c2O1	?	i	i	i	i	i
CC(C)n1cnc2c(=S)nc[nH]c21	i	i	i	i	i	i
Nc1c(C(=O)Nc2ccc3c(c2)OCCO3)nnn1Cc1cccc(Cl)c1	i	i	i	?	i	nt
Cn1ncc(Br)c1C(=O)NC12CC3CC(CC(C3)C1)C2	10µM	i	i	i	i	i
N#Cc1nc(-c2ccco2)oc1NCCc1ccccc1	i	?	i	i	i	28.2µM
Cc1cnc(C(=O)OCC(=O)Nc2sc3c(c2C(N)=O)CCCC3)cn1	i	i	i	i	i	i
CCOc1ccc(C(C)NC(=S)NC2CCCCC2)cc1 (centres undefined)	?	i	11µM	i	i	i
CCOc1cc(C2NN=C(c3ccccc3)S2)ccc1OCc1ccc(F)cc1 (centres undefined)	i	i	i	?	i	14µM
O=C(Nc1sc2c(c1C(=O)NCc1cccnc1)CCCC2)c1ccco1	i	i	i	i	i	i
CCOC(=O)C1=C(C)N=C2SC(C)C(=O)N2C1c1ccccc1 (centres undefined)	i	i	i	i	i	i
Cc1nn(-c2ccc(N3CCCC3)nn2)c(C)c1CCC(=O)N1CCN(c2ccccc2)CC1	i	nt	i	nt	i	i
O=C(N/N=C/c1ccc(Br)cc1)c1ccc(Br)o1	i	i	i	?	-32	i
N#Cc1cc(N)ccc1Sc1ccc(Cl)cc1	?	i	i	i	i	28µM
Cc1c(NS(=O)(=O)c2ccc(Br)cc2)c(=O)n(-c2ccccc2)n1C	i	i	i	nt	i	i
CC1c2cc3c(cc2CCN1C(=O)c1ccc(Br)cc1)OCCCO3 (centres undefined)	3.16µM	i	i	i	i	i
Cc1nc2ccccc2c(=O)n1C1CCCCCC1	i	i	i	i	i	25µM
COC(=O)c1cc2oc3ccccc3c2n1Cc1c(F)cccc1Cl	i	nt	i	nt	i	2.5µM
Cc1cccc(C)c1NC(=O)CN(C)C(=O)C1CCN(c2ncnc3sc(C)c(C)c23)CC1	?	i	i	i	i	i
c1ccc(CN2CCN(c3ncnc4c3[nH]c3ccccc34)CC2)cc1	i	i	i	i	i	?
CCCc1cc(=O)[nH]c(SCC(=O)c2cc(C)n(C3CC3)c2C)n1	i	i	i	i	i	18µM
COc1cccc(NC(=O)CN(C)C(=O)C(Sc2ccccc2)c2ccccc2)c1 (centres undefined)	11µM	i	i	i	i	28µM
Cc1ccc2oc(-c3ccccc3)nc2c1	i	i	i	?	i	14µM
CCOC(=O)[C@]12CCCC=C1N(CCc1ccc(OC)c(OC)c1)C(=O)[C@H](CC(=O)NCc1ccc(C)o1)C2	i	nt	i	nt	i	i
COc1ccc(-c2nc(SCC(=O)Nc3ccc4c(c3)OCCO4)c(-c3ccc(C)cc3)[nH]2)cc1OC	?	nt	i	nt	i	?
SMILES	GLP-1R inv ag	GLP-1R agonist	HEK293 tox	p53 reactivation	LDHA inh	ClpP mod
OC(COc1ccc(Cl)cc1)CSc1ccccn1 (centres undefined)	?	i	i	i	i	i
CCCOc1ccc(-c2nc(C#N)c(N3CCN(CC)CC3)o2)cc1	?	i	i	i	i	28µM
CCCCC1=CC2=C(c3ccco3)C(=O)C(C)(OC(=O)c3ccc(OC)cc3)C(=O)C2=CN1CC1CC1 (centres undefined)	?	i	i	i	i	i
N#Cc1nc(-c2ccco2)oc1N1CCc2ccccc2C1	i	?	i	i	i	14µM
Cc1ccccc1N=Cc1cccc(O)c1O	i	i	i	i	i	i
COc1cc(-c2nnc(SCC3(c4ccc(Br)cc4)OCCO3)o2)cc(OC)c1OC	4µM	i	i	i	i	28µM
O=C1CN(C(=O)c2ccc(Br)o2)C(c2ccccc2)c2cc(F)ccc2N1 (centres undefined)	7.9µM	i	i	i	i	i
Cc1nc(CN2CCN(CCOc3ccc(Cl)cc3)CC2)no1	nt	nt	nt	nt	-32.0	nt
S=C(Nc1cccc(Cl)c1)N(CCCN1CCCC1)Cc1cccn1Cc1ccc(Cl)cc1	?	i	?	i	i	nt
O=C(Nc1ccnn1C1CCN(C(=O)c2ccc(C(F)(F)F)cc2)CC1)C1CC1	i	i	i	i	i	i
COc1ccccc1-c1nnc(-c2ccc(N3CCOCC3)cc2)o1	i	?	i	i	i	18µM
COc1cccc(CN(C)CC(O)COc2cc(Cl)ccc2Cl)c1 (centres undefined)	10µM	i	i	i	i	i
COc1ccccc1C(=O)Nc1ccc2oc(-c3ccc(F)cc3)nc2c1	i	i	i	i	i	20µM
CCOc1ccc(C(=O)NCC(c2cccs2)S(=O)(=O)c2ccccc2)cc1 (centres undefined)	?	nt	i	nt	i	i
O=C(Cc1c(Cl)cccc1Cl)Nc1cccnc1	i	i	i	i	i	nt
CCCN(CCC)c1nc(-c2ccccn2)nc2ccccc12	3.5µM	i	?	i	i	nt
COc1ccc(NC(=O)/C(Cl)=C(/Cl)S(=O)Cc2ccccc2Cl)cn1 (centres undefined)	?	i	4µM	i	i	nt
Cc1cccc2sc(NC(=O)C3CSC4(C)CCC(=O)N34)nc12 (centres undefined)	7.1µM	i	i	i	i	i
Cc1ccc(C(=O)Nc2c(C)cc(-c3ccc(Cl)cc3)oc2=O)cc1	i	i	i	i	i	14µM
COc1ccc(NC(=O)CN2C(=O)C(c3ccc(C)cc3)=NC23CCCCCC3)cc1Cl	11µM	nt	i	nt	i	i
COc1ccc(-n2nc(C(=O)NCC(=O)N3CC(C)CC(C)C3)c3ccccc3c2=O)c(OC)c1 (centres undefined)	i	i	i	i	i	nt
COC(=O)c1cc2c(-c3ccccc3)cc3ccccn3c-2c1C(=O)OC	7.9µM	i	?	i	i	i
COc1ccc(CCNC(=O)Cn2ncc3c(C)n(Cc4ccccc4F)c(C)c3c2=O)cc1OC	i	nt	i	nt	i	i
